Screening data (PubChem)
Most compounds without a hit are left out; they make up all but 2.3% or so of the library.
Rango complex inh: Rango-importin beta binding inhibition | Rango CFP/YFP FRET sensor + importin beta, 45 min | 340,000 tested, 0.031% active | Q14974 | AID 540263 | Potency, µM (top dose mostly 92.2 µM); calls by dose curve; also: nearly all actives have a fitted effect of over 15% in size
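FRET biosensor (snurportin 1 IBB flanked by EYFP and cerulean), 50 nM, with compound 5 min, then 0.125 microM importin beta in PBS, 1 mM DTT, 0.02% Tween-20, 0.1% BSA. CFP/YFP ratio read after 45 min at room temperature; pre-read flags interference.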
Rango release inh: prevents RanGTP from dissociating the Rango-importin beta complex. O95149+P62826. Biochemical FRET Rango-importin beta, RanGTP-induced dissociation. 340,000 tested, 0.071% active. Potency, µM (top dose mostly 46.1 µM); calls by dose curve; also: nearly all actives have a fitted effect of over 45% in size
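Compounds preincubate 5 min with complex of recombinant Rango and importin beta in PBS with 1 mM DTT. Ran (0.6 uM) loaded with 2 mM GTP plus 0.2 uM RCC1 starts dissociation; FRET is recorded 45 min later.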
A549 tox-1: kills or reduces viability of A549 cells in Nrf2 counter-screen. A549 ARE-Fluc cells, CellTiter-Fluor viability, 18-24 h. Potency, µM (doses to about 46 µM), most hits filed as inhibitors. 390,000 tested, 0.16% active. AID 504648
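Cytotoxicity counterscreen: CellTiter-Fluor fluorescence was measured in A549 ARE_Fluc cells after 18-24 h of compound exposure in a concentration series. The subsequent BugLite luminescent read reports ARE-luciferase activity.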
Nrf2 inh: blocks Nrf2 signaling; A549 ARE-Fluc reporter, luciferase luminescence, 18-24 h; Potency, µM (series often up to 46 µM), usual class: inhibitors; 360,000 tested, 2.1% active; also: nearly all actives have a fitted effect of over 60% in size
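Nrf2 function is reported as luminescence of an ARE-controlled luciferase in A549 cells. Compounds were tested at several concentrations, and a CellTiter-Fluor read on the same wells flagged cytotoxicity.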
Nrf2 activator: activates Nrf2 signaling; Potency, µM (highest dose often 46.1 µM), usual class: activators; AREc32 ARE-luciferase reporter (MCF7-derived line), luminescence, 24 h; 410,000 tested, 0.31% active; also: nearly all actives have a fitted effect of over 65% in size
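Quantitative high-throughput format: AREc32 reporter cells, 1000 per well, received compound by pin transfer and were incubated 24 hr at 37 deg C, 5% CO2, before Steady-Glo luminescence detection.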
FLuc enzyme inh: firefly luciferase inhibition, Nrf2 hit validation. shares compounds with Nrf2 inh. purified firefly luciferase, luminescence inhibition. Potency, µM (highest dose often 57.5 µM), usual class: inhibitors. 1,400 tested, 4% active; also: nearly all actives have a fitted effect of over 65% in size
Target sequence (P08659 whole entry, looked up): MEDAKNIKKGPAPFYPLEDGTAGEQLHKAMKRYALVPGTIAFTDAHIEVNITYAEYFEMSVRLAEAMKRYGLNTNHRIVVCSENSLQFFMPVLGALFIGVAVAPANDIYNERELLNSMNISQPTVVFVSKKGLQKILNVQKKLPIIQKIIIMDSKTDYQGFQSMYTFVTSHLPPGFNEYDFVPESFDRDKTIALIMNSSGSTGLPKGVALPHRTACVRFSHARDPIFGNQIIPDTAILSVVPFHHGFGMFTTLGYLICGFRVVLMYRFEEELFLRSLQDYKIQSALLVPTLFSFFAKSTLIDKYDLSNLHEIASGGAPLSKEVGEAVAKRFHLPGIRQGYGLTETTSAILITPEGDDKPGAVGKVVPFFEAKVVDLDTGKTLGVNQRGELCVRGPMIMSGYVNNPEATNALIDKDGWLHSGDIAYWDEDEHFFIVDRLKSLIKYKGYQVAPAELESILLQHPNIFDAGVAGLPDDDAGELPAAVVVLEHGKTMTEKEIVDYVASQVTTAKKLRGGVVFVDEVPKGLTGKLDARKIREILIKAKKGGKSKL
A549 tox-2: A549 cytotoxicity, Nrf2 inhibitor counterscreen | shares compounds with Nrf2 inh | 1,400 tested, 2% active | Potency, µM (series often up to 46.1 µM), hits mostly inhibitors | A549 ARE-Fluc cells, cytotoxicity counterscreen | AID 720523;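 also: cells exposed to compounds for 18 to 24 hours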
ARE-Fluc inh: confirmation of Nrf2 inhibitors in A549 ARE reporter cells. shares compounds with Nrf2 inh. A549 ARE-firefly luciferase reporter, luminescence. Potency, µM (titrated, usually from 46.1 µM), most hits filed as inhibitors. 1,400 tested, 74% active; also: nearly all actives have a fitted effect of over 65% in size
Large screens that a line does not name were inactive (follow-up assays come after a bar, where shown). Unless noted, calls follow the shape of the dose curve; as a rule, active = well fitted curve in the direction sought with a large enough effect; inconclusive = small, poorly fitted or top-dose-only effect, or another doubt; inactive = no such curve, though single readings can be large; an effect the other way counts as inactive or inconclusive.

O=C(Nc1nonc1NC(=O)c1cccs1)c1cccs1	A549 tox-1 inconclusive, Nrf2 inh 1.6µM | FLuc enzyme inh inactive | A549 tox-2 inactive | ARE-Fluc inh 6.5µM
CC(C)CCN1CCN(Cc2nc(-c3ccc(F)cc3)cs2)CC1CCO (centres undefined)	none
COc1ccc(C(=O)C2CCCN(Cc3cnc(N4CCOCC4)s3)C2)c(OC)c1 (centres undefined)	A549 tox-1 inconclusive, Nrf2 inh 9.2µM | FLuc enzyme inh inactive | A549 tox-2 inactive | ARE-Fluc inh inactive
CC(C)N1CCc2nc(SCC(=O)Nc3cccc(F)c3)[nH]c(=O)c2C1	none (no result: Rango complex inh, Rango release inh)
CC(C)NC(=O)C1CCN(C(=O)c2cc3sccc3n2Cc2ccc(Cl)cc2)CC1	Nrf2 inh 5.8µM (no result: Rango complex inh, Rango release inh) | FLuc enzyme inh inactive | A549 tox-2 inconclusive | ARE-Fluc inh 4.1µM
CCc1nc(N2CCN(C(=O)CCCl)CC2)c2c3c(sc2n1)CCCC3	none (no result: Rango complex inh, Rango release inh, A549 tox-1, Nrf2 inh)
Cc1cc2c(=Cc3ccc(N(C)C)cc3)c3ccccc3n2[n+]1C	A549 tox-1 16µM, Nrf2 inh 2.6µM | FLuc enzyme inh inactive | A549 tox-2 inconclusive | ARE-Fluc inh 6.5µM
O=C(c1ccc(CS(=O)c2ccc(F)cc2)o1)N1CCN(C2CCCCC2)CC1 (centres undefined)	Rango complex inh inconclusive
O=C(C=Cc1ccccc1)c1cc(Br)ccc1O	Nrf2 inh inconclusive, Nrf2 activator inconclusive
O=C(Nc1cccc(S(=O)(=O)C(F)F)c1)c1ccc(S(=O)(=O)N2CCCC2)cc1	A549 tox-1 inconclusive, Nrf2 inh 5.8µM | FLuc enzyme inh inactive | A549 tox-2 inactive | ARE-Fluc inh inconclusive
O=C(O)CNC(=O)c1ccccc1NC(=O)c1ccco1	none
CN1CCN(C(=O)CCCN2C(=O)/C(=C/c3ccc(Cl)cc3)SC2=S)CC1	A549 tox-1 inconclusive, Nrf2 inh inconclusive, Nrf2 activator inconclusive
CC1Sc2ccc(S(=O)(=O)N3CCN(c4ccccc4)CC3)cc2NC1=O (centres undefined)	Nrf2 inh 7.3µM | FLuc enzyme inh inactive | A549 tox-2 inactive | ARE-Fluc inh inconclusive
CC(=O)Nc1ccc(-c2nnc3n(Cc4ccc(C)cc4)c(=O)c4ccccc4n23)cc1	none (no result: Rango complex inh, Rango release inh)
COc1ccc(C2c3c(n(Cc4ccccc4)cnc3=N)Oc3ccc4ccccc4c32)cc1OC (centres undefined)	none (no result: Rango complex inh, Rango release inh, Nrf2 activator)
CN1C(=O)C2C3c4ccccc4C(c4ccccc43)[C@@H]2C1=O (some centres undefined)	none
Clc1cccc(-c2nnc(SCc3nc4ccccc4[nH]3)n2Cc2ccco2)c1	none
Cc1cc2c(s1)c1cnn(Cc3cccc(C)c3F)c(=O)c1n2C	none (no result: Rango complex inh, Rango release inh, Nrf2 activator)
CCOc1ccc(CCNC(=O)c2cn(C)c3ccc(S(=O)(=O)N4CCOCC4)cc3c2=O)cc1OCC	Nrf2 inh inconclusive
Cc1cc(C(=O)OCC(=O)N2CCC(c3ccccc3)=N2)ccc1[N+](=O)[O-]	none
CC(C)(C)c1ccc2c(c1)OC(C(=O)N/N=C\c1ccncc1)CO2 (centres undefined)	none
O=C(Nc1ccc2c(c1)OCO2)c1ccc(S(=O)(=O)NCC2CCCO2)cc1 (centres undefined)	none
COc1cc(OC)c(/C=C/c2ccc3ccccc3[n+]2C)c(OC)c1	none (no result: Rango complex inh, Rango release inh, A549 tox-1, Nrf2 inh, Nrf2 activator) | FLuc enzyme inh inactive | A549 tox-2 inconclusive | ARE-Fluc inh 1.6µM
CC12CCC(=O)C=C1CCC1C2C(=O)CC2(C)C1CCC2(O)C(=O)CO (centres undefined)	none
CCCCOC(=O)c1ccc(NC(=O)Cn2nnc3sc4c(c3c2=O)CCCC4)cc1	none (no result: Rango complex inh, Rango release inh)
Cn1c(COc2ccccc2)nnc1SCc1nc2ccccc2[nH]1	Nrf2 inh inconclusive
N#Cc1ccccc1Sc1ccccc1C(=O)OCC(N)=O	none
COc1ccc(CNC(=O)c2cn(Cc3ccccc3OC)c(=O)s2)cc1	none (no result: Rango complex inh, Rango release inh, A549 tox-1, Nrf2 inh)
CC(=O)Nc1cccc(-c2cnc(N)c(C(=O)c3cccnc3)n2)c1	Rango complex inh inconclusive, A549 tox-1 inconclusive, Nrf2 inh 5.2µM | FLuc enzyme inh inactive | A549 tox-2 inactive
CC[n+]1c(/C=C2\Sc3ccccc3N2C)ccc2cccc(C)c21	Rango complex inh inconclusive, A549 tox-1 inconclusive, Nrf2 inh 3.7µM | FLuc enzyme inh inactive | A549 tox-2 6.5µM | ARE-Fluc inh 2.6µM
Cc1cccc(/C=C/C(=O)c2cc(Br)ccc(=O)c2O)c1	Rango release inh inconclusive, A549 tox-1 inconclusive, Nrf2 inh inconclusive, Nrf2 activator 22µM
COc1ccc(NC(=O)c2ccc(COCC(F)(F)C(F)F)cc2)cc1OC	none
CC(=O)OCC(=O)C1(O)CCC2C3CCC4=CC(=O)CCC4(C)C3C(O)CC21C (centres undefined)	Nrf2 inh 0.15µM | FLuc enzyme inh inactive | A549 tox-2 inactive | ARE-Fluc inh 0.18µM
CC(=O)N(C(C)=O)N1C(=O)C2C3c4ccccc4C(c4ccccc43)C2C1=O (centres undefined)	A549 tox-1 inconclusive, Nrf2 inh 9.2µM | FLuc enzyme inh inactive | A549 tox-2 inconclusive | ARE-Fluc inh 15µM
CCN(CC(=O)Nc1c(F)cccc1F)C(=O)c1cc(S(=O)(=O)N(CC)CC)ccc1N1CCCCC1	Nrf2 inh 8.2µM | FLuc enzyme inh inactive | A549 tox-2 inactive | ARE-Fluc inh 10µM
NC(=O)c1cccc(-c2cnc(N)c(C(=O)c3cccnc3)n2)c1	Rango complex inh inconclusive, Rango release inh inconclusive, A549 tox-1 inconclusive, Nrf2 inh inconclusive
CC(C)(C)n1ncc2c(=O)n(Cc3ccc(-c4ccccc4C#N)cc3)cnc21	none (no result: Rango complex inh, Rango release inh, A549 tox-1, Nrf2 inh, Nrf2 activator) | FLuc enzyme inh inactive | A549 tox-2 inactive | ARE-Fluc inh 9.2µM
CCCC(C)NC(=O)COc1ccc(Sc2ccc(OCC(=O)NC(C)CCC)cc2)cc1 (centres undefined)	Nrf2 inh 3.7µM | FLuc enzyme inh inactive | A549 tox-2 inactive
CCN1/C(=C/c2ccc3cc(C)ccc3[n+]2CC)Sc2ccccc21	Rango complex inh inconclusive, Rango release inh inconclusive, A549 tox-1 inconclusive, Nrf2 inh 0.73µM | FLuc enzyme inh inactive | A549 tox-2 5.8µM
O=C(CNc1cccc2ccccc12)N/N=C/c1ccc[nH]1	Nrf2 inh 3.7µM | FLuc enzyme inh inconclusive | A549 tox-2 inactive | ARE-Fluc inh 2.9µM
O=C(Nc1ccccc1C(=O)N1CCOCC1)c1ccc(Br)cc1	none
